Outcome and AC50 data for 20 compounds are collected here from PubChem BioAssay (EPA / NIEHS).

For test [1], the target named is mouse Cholecystokinin, CCK1 Receptor (CCKA), Cckar (gene 12425) (UniProt O08786). Nature of the test: NVS_GPCR_mCCKAPeripheral: NovaScreen (NVS) G Protein-Coupled Receptor Assay for mouse Cholecystokinin, CCK1 Receptor (CCKA) (AID 2283285). In a few lines: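 Radioligand competitive displacement on mouse pancreatic membranes, 2 h incubation; filter-based scintillation counting, loss of signal versus DMSO. Single-concentration screen at 25 uM in duplicate, actives retested in concentration-response up to 50 uM.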

The target in test [2] is rat Serotonin, 5-Hydroxytryptamine Receptor 1 (5HT1), Non-Selective Binding, Htr1a (gene 24473) (UniProt P19327). The experiment in a line: NVS_GPCR_r5HT1_NonSelective: NovaScreen (NVS) G Protein-Coupled Receptor Assay for rat Serotonin, 5-Hydroxytryptamine Receptor 1 (5HT1), Non-Selective Binding (AID 2283286). The gist of the method: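 Rat cortical membranes, radioligand displacement, 1 h incubation, read by filter scintillation. Primary screen in duplicate at 25 uM. Hits (e.g. ≥30% inhibition) went to concentration-response up to 50 uM, fitted as loss of binding versus DMSO.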

The test system of test [3] is rat Adrenergic, Alpha 1B Receptor (Adra1B), gene 24173. Nature of the test: NVS_GPCR_rAdra1B: NovaScreen (NVS) G Protein-Coupled Receptor Assay for rat Adrenergic, Alpha 1B Receptor (Adra1B) (AID 2283297). The gist of the method:
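Rat liver membranes, radioligand displacement with filter-based scintillation detection, 1 h incubation. Primary screen in duplicate at 25 uM; actives retested in concentration series; activity relative to DMSO.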

For test [4], the target named is rat Corticotropin Releasing Factor Receptor (CRF), Crhr1 (gene 58959) (UniProt P35353). Nature of the test: NVS_GPCR_rCRF: NovaScreen (NVS) G Protein-Coupled Receptor Assay for rat Corticotropin Releasing Factor Receptor (CRF) (AID 2283300). In a few lines: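 Rat cortical membranes used as receptor source in a radioligand competitive displacement binding assay; scintillation read 2 h after dosing. Primary screen run in duplicate at 25 uM; loss of signal versus DMSO baseline indicates binding.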

The target of a further test is Adra2b (gene 24174) (UniProt P19328). Nature of the test: NVS_GPCR_rmAdra2B: NovaScreen (NVS) G Protein-Coupled Receptor Assay for hybird cells Adrenergic, Alpha 2B Receptor (Adra2B) (AID 2283306). In a few lines: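 Radioligand filter-binding assay on membrane proteins from neuroglioma/blastoma hybrid cells (rodent), 1 h after dosing; scintillation counting, loss of signal vs DMSO. Primary screen in duplicate at 25 uM, actives then run in concentration series.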

The subject of test [5] is guinea pig Atrionatriuretic Peptide Receptor A (ANPA), gene 100135578. Nature of the test: NVS_GPCR_gANPA: NovaScreen (NVS) G Protein-Coupled Receptor Assay for guinea pig Atrionatriuretic Peptide Receptor A (ANPA) (AID 2283291). In a few lines: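 Radioligand binding to guinea pig cerebellar membranes was measured after 1 h by filter-based scintillation counting. Chemicals were tested in duplicate at 25 uM, with hits run in concentration-response to a maximum of 50 uM. Binding loss was fitted against DMSO.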

The test system of test [6] is rabbit Platelet Activating Factor Receptor (PAF), gene 100354046. The experiment in a line: NVS_GPCR_rabPAF: NovaScreen (NVS) G Protein-Coupled Receptor Assay for rabbit Platelet Activating Factor Receptor (PAF) (AID 2283287). The gist of the method:
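Rabbit platelet membrane preparation; radioligand displacement read by filter-based scintillation counting 1 h after dosing, loss of signal versus DMSO. Primary screen in duplicate at 25 uM, actives followed up in concentration series.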

Test [7] has as its target rat Adrenergic, Alpha 1A Receptor (Adra1A), Adra1a (gene 29412) (UniProt P43140). The experiment in a line: NVS_GPCR_rAdra1A: NovaScreen (NVS) G Protein-Coupled Receptor Assay for rat Adrenergic, Alpha 1A Receptor (Adra1A) (AID 2283296). The gist of the method: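 Rat cortical membranes pretreated with chlorethyl clonidine; competitive radioligand displacement, 1 h. Filter-based scintillation counting. Primary screen in duplicate at 25 uM, actives followed in concentration series.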

The target of test [8] is human Opioid Receptor Mu (Opiate Mu), OPRM1 (gene 4988) (UniProt P35372). The experiment in a line: NVS_GPCR_hOpiate_mu: NovaScreen (NVS) G Protein-Coupled Receptor Assay for human Opioid Receptor Mu (Opiate Mu) (AID 2283290).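 Note: hits lower bound tracer signal versus DMSO meaning displacement of the ligand.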 The gist of the method:
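Primary screen in duplicate at 25 uM, with actives followed in concentration series. CHO-derived receptor membranes, cell-free; bound radioligand read by scintillation counting after filtration at 2.5 h, decrease scored against DMSO.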

Test [9] concerns the target rat Serotonin, 5-Hydroxytryptamine Receptor (5HT), Non-Selective Binding, Htr1a (gene 24473) (UniProt P19327). Nature of the test: NVS_GPCR_r5HT_NonSelective: NovaScreen (NVS) G Protein-Coupled Receptor Assay for rat Serotonin, 5-Hydroxytryptamine Receptor (5HT), Non-Selective Binding (AID 2283295). In a few lines: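 Radioligand displacement on rat cortical membranes, 1 h incubation, filter-based scintillation counting. Primary duplicates at 25 uM, actives retested in concentration series; loss of signal fitted against DMSO as baseline.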

Test [10] concerns the target rat Adrenergic Receptor, Alpha 2 (Adra2), Non-selective Binding, Adra2a (gene 25083) (UniProt P22909). The experiment in a line: NVS_GPCR_rAdra2_NonSelective: NovaScreen (NVS) G Protein-Coupled Receptor Assay for rat Adrenergic Receptor, Alpha 2 (Adra2), Non-selective Binding (AID 2283299). The gist of the method:
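Rat cortical membranes, radioligand competitive displacement read by filter-based scintillation counting 1.25 hours after dosing. Primary screen in duplicate at 25 uM; actives followed up in concentration series.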

Test [11] addresses rat Adrenergic Receptor, Beta (Adrb), Non-selective Binding, Adrb1 (gene 24925) (UniProt P18090). Nature of the test: NVS_GPCR_rAdrb_NonSelective: NovaScreen (NVS) G Protein-Coupled Receptor Assay for rat Adrenergic Receptor, Beta (Adrb), Non-selective Binding (AID 2283298). The gist of the method:
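Non-selective beta-adrenergic radioligand binding in rat cortical membranes, 1 h incubation, filter-based scintillation read-out. Primary screen 25 uM in duplicate; hits retested in concentration-response up to 50 uM, DMSO baseline.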

The target of test [12] is rat Gamma-Aminobutyric Acid Type B Receptor (GABBR), Gabbr1 (gene 81657) (UniProt Q9Z0U4). The experiment in a line: NVS_GPCR_rGABBR: NovaScreen (NVS) G Protein-Coupled Receptor Assay for rat Gamma-Aminobutyric Acid Type B Receptor (GABBR) (AID 2283301). In a few lines:
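Radioligand displacement on rat cortical membranes, 1 h, filter-based scintillation counting. Primary screen at 25 uM in duplicate; compounds passing threshold re-tested in concentration-response up to 50 uM; loss of binding fitted against DMSO.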

Test [13] addresses rat Histamine Receptor (H3), Hrh3 (gene 85268) (UniProt Q9QYN8). The experiment in a line: NVS_GPCR_rH3: NovaScreen (NVS) G Protein-Coupled Receptor Assay for rat Histamine Receptor (H3) (AID 2283303). The gist of the method:
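Rat forebrain membranes incubated 1 h with compound; radioligand displacement measured by filter-based scintillation counting. Single-concentration duplicates at 25 µM, then concentration-response up to 50 µM, relative to DMSO.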

Test [14] concerns the target Metabotropic glutamate receptor 1 (Rattus norvegicus) (UniProt P23385). The experiment in a line: NVS_GPCR_rmMGluR1: NovaScreen (NVS) G Protein-Coupled Receptor Assay for rat Glutamate Metabotropic Receptor 1 (MGluR1) (AID 2283305). The gist of the method:
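Rat cerebellum membrane preparation, radioligand displacement binding read by filter-based scintillation counting 1 hour after dosing. Initial duplicate single-point screen at 25 uM, then concentration-response up to 50 uM; loss of signal versus DMSO baseline scored.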

Test [15] addresses rat Adrenergic, Alpha 1, Non-selective Receptor (Adra1), Adra1a (gene 29412) (UniProt P43140). Nature of the test: NVS_GPCR_rAdra1_NonSelective: NovaScreen (NVS) G Protein-Coupled Receptor Assay for rat Adrenergic, Alpha 1, Non-selective Receptor (Adra1) (AID 2283289). The gist of the method: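 Rat forebrain membranes; radioligand displacement read by filter-based scintillation counting 1 h after dosing. Primary screen in duplicate at 25 uM; hits (e.g. ≥30% inhibition) rerun as concentration–response to 50 uM max. Fitted versus DMSO.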

The target of test [16] is rat Neurotensin Receptor (NTS), Ntsr1 (gene 366274) (UniProt P20789). Nature of the test: NVS_GPCR_rNTS: NovaScreen (NVS) G Protein-Coupled Receptor Assay for rat Neurotensin Receptor (NTS) (AID 2283308). The gist of the method:
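Rat forebrain membranes; radioligand binding with competitive displacement, read by filter-based scintillation counting 1 h after dosing. Primary screen in duplicate at 25 uM; actives (e.g., 30% inhibition) rerun in concentration-response up to 50 uM, loss-of-signal versus DMSO.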

Records with an inconclusive call do not appear. The source made the active and inactive calls. Rule for the calls: active = hit-call score of the fitted dose curve at least 0.9, where 1 is the maximum; inconclusive = response in the unintended direction; inactive = score below 0.9.

Chain of mouse Cholecystokinin, CCK1 Receptor (CCKA), Cckar (gene 12425) (O08786 whole entry, looked up): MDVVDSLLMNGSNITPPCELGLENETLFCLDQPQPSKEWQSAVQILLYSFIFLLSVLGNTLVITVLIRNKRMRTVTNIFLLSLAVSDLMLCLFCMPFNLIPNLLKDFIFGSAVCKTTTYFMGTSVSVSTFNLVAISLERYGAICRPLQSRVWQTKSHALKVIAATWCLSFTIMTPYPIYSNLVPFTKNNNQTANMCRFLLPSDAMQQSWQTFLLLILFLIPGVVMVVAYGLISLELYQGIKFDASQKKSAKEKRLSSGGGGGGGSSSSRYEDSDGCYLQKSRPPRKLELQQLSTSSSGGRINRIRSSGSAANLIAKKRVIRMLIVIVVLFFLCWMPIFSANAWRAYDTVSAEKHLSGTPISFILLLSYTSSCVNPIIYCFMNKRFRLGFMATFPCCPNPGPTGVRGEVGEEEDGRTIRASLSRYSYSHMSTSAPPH
Chain of human Opioid Receptor Mu (Opiate Mu), OPRM1 (gene 4988) (P35372 whole entry, looked up): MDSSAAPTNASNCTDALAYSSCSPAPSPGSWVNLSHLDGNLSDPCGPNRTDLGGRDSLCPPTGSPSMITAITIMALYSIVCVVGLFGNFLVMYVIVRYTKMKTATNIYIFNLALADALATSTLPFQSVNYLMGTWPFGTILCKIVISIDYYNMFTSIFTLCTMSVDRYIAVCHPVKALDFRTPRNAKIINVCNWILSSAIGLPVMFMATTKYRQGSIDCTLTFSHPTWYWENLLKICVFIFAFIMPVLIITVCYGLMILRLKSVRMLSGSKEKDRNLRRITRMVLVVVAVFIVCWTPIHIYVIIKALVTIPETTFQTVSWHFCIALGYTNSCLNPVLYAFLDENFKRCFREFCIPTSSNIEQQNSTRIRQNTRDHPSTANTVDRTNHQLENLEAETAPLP
Chain of rat Gamma-Aminobutyric Acid Type B Receptor (GABBR), Gabbr1 (gene 81657) (Q9Z0U4 whole entry, looked up): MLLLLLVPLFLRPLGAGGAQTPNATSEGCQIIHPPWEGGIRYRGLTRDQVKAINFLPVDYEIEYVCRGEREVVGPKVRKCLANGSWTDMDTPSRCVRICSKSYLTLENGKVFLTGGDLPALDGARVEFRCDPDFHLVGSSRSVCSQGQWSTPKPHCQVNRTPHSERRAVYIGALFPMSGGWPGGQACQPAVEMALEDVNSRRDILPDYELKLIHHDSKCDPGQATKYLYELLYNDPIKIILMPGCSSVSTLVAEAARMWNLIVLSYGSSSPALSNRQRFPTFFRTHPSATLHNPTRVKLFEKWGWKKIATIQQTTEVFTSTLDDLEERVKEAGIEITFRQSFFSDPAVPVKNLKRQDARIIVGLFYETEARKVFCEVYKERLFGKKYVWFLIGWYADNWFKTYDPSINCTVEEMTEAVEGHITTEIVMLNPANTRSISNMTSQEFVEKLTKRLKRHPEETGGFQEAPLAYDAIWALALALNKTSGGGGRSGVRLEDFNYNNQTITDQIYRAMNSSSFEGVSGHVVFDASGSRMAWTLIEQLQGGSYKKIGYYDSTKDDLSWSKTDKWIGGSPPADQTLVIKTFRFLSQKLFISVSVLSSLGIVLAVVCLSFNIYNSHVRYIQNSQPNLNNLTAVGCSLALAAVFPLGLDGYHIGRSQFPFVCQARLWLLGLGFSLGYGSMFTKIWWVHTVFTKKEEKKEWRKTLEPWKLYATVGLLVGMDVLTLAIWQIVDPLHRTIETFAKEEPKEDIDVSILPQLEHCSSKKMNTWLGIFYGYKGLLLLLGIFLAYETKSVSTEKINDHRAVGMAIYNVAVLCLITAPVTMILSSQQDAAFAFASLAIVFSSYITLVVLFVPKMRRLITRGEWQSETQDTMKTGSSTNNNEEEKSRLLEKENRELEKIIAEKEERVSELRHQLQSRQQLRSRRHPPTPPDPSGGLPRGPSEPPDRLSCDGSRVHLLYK
Chain of rat Adrenergic, Alpha 1A Receptor (Adra1A), Adra1a (gene 29412) (P43140 whole entry, looked up): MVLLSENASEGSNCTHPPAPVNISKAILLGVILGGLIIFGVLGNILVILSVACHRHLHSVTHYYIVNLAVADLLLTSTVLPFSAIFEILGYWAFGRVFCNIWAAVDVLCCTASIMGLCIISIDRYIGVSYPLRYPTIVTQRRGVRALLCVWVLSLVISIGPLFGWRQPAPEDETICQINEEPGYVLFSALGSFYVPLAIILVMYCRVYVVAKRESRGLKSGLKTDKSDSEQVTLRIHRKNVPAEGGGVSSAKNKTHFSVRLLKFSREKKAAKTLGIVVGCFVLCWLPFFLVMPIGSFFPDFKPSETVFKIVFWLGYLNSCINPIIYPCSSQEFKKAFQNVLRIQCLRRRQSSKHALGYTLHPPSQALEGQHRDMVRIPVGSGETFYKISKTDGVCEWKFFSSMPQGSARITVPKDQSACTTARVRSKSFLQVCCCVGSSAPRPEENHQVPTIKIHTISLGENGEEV
Chain of rat Serotonin, 5-Hydroxytryptamine Receptor 1 (5HT1), Non-Selective Binding, Htr1a (gene 24473) (P19327 whole entry, looked up): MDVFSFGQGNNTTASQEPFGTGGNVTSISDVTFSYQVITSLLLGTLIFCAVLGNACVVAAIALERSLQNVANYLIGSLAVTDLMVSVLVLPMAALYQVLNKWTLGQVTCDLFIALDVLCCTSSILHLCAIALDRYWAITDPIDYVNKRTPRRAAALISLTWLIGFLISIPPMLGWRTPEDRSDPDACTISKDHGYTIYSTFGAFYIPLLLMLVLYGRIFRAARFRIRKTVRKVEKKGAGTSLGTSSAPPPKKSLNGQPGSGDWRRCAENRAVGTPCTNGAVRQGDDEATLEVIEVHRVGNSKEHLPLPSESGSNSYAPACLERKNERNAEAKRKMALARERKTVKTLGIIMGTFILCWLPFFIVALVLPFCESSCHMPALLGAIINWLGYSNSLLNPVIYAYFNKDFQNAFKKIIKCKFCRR
Chain of rat Adrenergic Receptor, Beta (Adrb), Non-selective Binding, Adrb1 (gene 24925) (P18090 whole entry, looked up): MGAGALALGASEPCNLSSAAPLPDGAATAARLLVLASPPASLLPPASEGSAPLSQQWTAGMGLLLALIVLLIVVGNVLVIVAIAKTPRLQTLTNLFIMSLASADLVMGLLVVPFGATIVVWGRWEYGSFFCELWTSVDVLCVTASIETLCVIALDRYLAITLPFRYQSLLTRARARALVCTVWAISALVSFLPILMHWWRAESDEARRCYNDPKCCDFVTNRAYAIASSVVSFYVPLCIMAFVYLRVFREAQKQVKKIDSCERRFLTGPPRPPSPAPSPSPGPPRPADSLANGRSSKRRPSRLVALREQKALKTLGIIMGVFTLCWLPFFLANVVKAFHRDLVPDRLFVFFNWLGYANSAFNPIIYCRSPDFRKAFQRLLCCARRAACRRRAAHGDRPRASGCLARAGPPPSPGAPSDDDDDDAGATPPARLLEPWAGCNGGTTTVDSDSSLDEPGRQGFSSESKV
Chain of Metabotropic glutamate receptor 1 (Rattus norvegicus) (P23385 whole entry, looked up): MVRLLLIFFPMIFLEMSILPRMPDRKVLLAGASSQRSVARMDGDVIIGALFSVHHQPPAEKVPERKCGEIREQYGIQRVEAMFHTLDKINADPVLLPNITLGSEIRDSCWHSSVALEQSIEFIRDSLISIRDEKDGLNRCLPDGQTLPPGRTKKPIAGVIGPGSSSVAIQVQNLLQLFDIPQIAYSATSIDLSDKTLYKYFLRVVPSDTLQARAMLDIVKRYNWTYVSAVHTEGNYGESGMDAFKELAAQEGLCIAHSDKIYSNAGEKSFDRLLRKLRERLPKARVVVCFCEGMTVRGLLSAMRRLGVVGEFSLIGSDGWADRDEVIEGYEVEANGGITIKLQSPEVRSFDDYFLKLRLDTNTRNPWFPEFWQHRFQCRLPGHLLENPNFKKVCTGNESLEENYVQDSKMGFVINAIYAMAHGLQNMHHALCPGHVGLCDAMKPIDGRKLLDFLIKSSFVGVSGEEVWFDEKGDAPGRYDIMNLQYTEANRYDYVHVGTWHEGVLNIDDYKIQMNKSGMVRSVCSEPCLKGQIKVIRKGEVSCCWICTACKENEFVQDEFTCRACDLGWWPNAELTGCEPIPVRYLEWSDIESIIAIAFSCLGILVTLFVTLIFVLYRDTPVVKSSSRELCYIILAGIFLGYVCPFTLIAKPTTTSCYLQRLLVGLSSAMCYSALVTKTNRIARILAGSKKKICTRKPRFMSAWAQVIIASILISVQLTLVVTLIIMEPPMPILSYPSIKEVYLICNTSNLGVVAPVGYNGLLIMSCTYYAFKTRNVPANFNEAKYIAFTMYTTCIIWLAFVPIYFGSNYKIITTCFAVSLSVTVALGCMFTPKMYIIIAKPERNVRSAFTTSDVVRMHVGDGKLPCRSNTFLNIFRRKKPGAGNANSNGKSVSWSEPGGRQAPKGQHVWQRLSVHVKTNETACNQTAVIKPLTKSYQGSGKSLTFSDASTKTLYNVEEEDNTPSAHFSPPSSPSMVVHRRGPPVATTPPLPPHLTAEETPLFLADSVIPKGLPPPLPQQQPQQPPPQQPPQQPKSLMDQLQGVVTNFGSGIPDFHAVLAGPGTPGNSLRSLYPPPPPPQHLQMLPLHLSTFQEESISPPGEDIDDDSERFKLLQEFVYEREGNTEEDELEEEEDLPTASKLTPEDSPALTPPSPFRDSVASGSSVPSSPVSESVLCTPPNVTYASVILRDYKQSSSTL
Chain of rat Adrenergic, Alpha 1, Non-selective Receptor (Adra1), Adra1a (gene 29412) (P43140 whole entry, looked up): as the sequence (P43140 whole entry, looked up) above

In the case of `CCOC(=O)C(C)OC(=O)c1cc(Oc2ccc(C(F)(F)F)cc2Cl)ccc1[N+](=O)[O-]` (centres undefined), the call in [1] was inactive.
For the compound `CC1(C)CCC(=Cc2ccc(Cl)cc2)C1(O)Cn1cncn1` (centres undefined), the compound was classed as inactive in test [2] and in test [3].
With `N#CN=C1SCCN1Cc1ccc(Cl)nc1`, the call (in test [4]; with Adra2b (gene 24174)) was inactive.
Take `CCSC(=O)N1CCCCCC1`: the compound was classed as inactive in test [5].
With `COCC(=O)N(c1c(C)cccc1C)C(C)C(=O)OC` (centres undefined), the call in test [6] was inactive.
For the compound `COP(=O)(OC)O/C(C)=C/C(=O)N(C)C`, the result in test [7] was inactive.
As to `CC1(C)CON(Cc2ccccc2Cl)C1=O`, in test [6], the compound was called inactive.
Consider `CCCCC(O)(Cn1cncn1)c1ccc(Cl)cc1Cl` (centres undefined), for which the compound was classed as inactive in test [1]. In addition, the half-maximal activity concentration (AC50) in test [8] is 4.96 µM (active).
Regarding `COP(=S)(OC)SCn1nnc2ccccc2c1=O`, the AC50 in [6] was 25 µM (active). The call in test [8] was inactive.
As to `CNC(=O)Oc1cccc2ccccc12`, the compound was called inactive in test [7].
Consider `CCCC(=NOCC)C1=C(O)CC(CC(C)SCC)CC1=O` (centres undefined), for which the compound was called inactive in test [6].
Consider `N#Cc1c[nH]cc1-c1cccc2c1OC(F)(F)O2`, for which the call in [9] and in [10] was inactive.
`CCNP(=S)(OC)O/C(C)=C/C(=O)OC(C)C` (centres undefined): the call in test [11] and in test [12] was inactive.
As to `O=c1n(Cl)c(=O)n(Cl)c(=O)n1Cl`, the outcome in [6] was inactive.
Consider `CC1(C)C(C(=O)OC(C#N)c2cccc(Oc3ccccc3)c2)C1(C)C` (centres undefined), for which the compound was classed as inactive in test [1].
Turning to `COc1cc(Cl)c(OC)cc1Cl`, the compound was classed as inactive in test [2] and in [3].
Regarding `CS(=O)(=O)c1ccc(C(=O)C2C(=O)CCCC2=O)c([N+](=O)[O-])c1`, the call in test [12] was inactive.
Consider `O=C1C2CC=CCC2C(=O)N1SC(Cl)(Cl)Cl` (centres undefined), for which the half-maximal activity concentration (AC50) in test [8] was 9.7 µM (active); in test [14], 25 µM (active). The compound was called inactive in test [13].
For `CCOc1nc(F)cc2nc(S(=O)(=O)Nc3c(Cl)cccc3Cl)nn12`, in test [15], the call was inactive.
Consider `O=C(Nc1ccccc1-c1ccc(Cl)cc1)c1cccnc1Cl`, for which the compound was classed as inactive in test [16].

Usually AC50 stands for the midpoint of the concentration-response curve, whichever way the signal moves.
